Assay outcomes from PubChem BioAssay.
ssDAF-12 act – S. stercoralis DAF-12 nuclear receptor activators, primary screen, cell-based, luminescence, HEK293, GRIP1 co-expression, lit1-tk-luc; activation, % at 6.8 µM; actives 1% (n = 370,000); HEK293 ssDAF-12/GRIP1 lit1-tk-luc reporter; % of 3 µM dafachronic acid response;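 active means activation above the mean over all tested compounds plus 3 SD, cut at about 0.9% in these data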
SMARCA2 act – SMARCA2 (BRM) function activators, primary screen, cell-based, luminescence, high throughput; actives 1% (n = 370,000); activation, % at 9.1 µM; MG213 cells, MMTV-luciferase reporter, dexamethasone, overnight; in the data active means activation above about 7.8%
hcDAF12 agonist – H. contortus DAF-12 nuclear receptor activators, primary screen, cell-based, luminescence, HEK293, lit1-tk-luc reporter; activation, % at 6.8 µM; AID 652067, 2013; HEK293 hcDAF-12 lit1-tk-luc reporter; 0% DMSO, 100% Δ7-dafachronic acid; actives 1.4% (n = 370,000);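 active means activation above the mean of all tested compounds plus 3 SD, cut at about 5.5% in these data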
DAX1 inh-1 – DAX1 (NR0B1) inhibitors on StAR promoter, primary screen, cell-based, luminescence, SF-1 (NR5A1), full-length DAX-1. inhibition, % at 6.8 µM. HEK293T StAR-luciferase reporter, SF-1/DAX-1 repression relief. actives 1.1% (n = 370,000). AID 652010, 2013;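 active means inhibition above the mean over all tested compounds plus 3 SD, cut at about 3.6% in these data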;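 further: higher inhibition means more luminescence from relief of DAX-1 repression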
hgDAF-12 ag – H. glycines DAF-12 receptor agonists, primary screen, cell-based, luminescence, HEK293, GAL4 fusion, UAS-luciferase. Nuclear hormone receptor DAF-12 (Heterodera glycines), GAL4 fusion. HEK293 GAL4-hgDAF12 UAS-luciferase reporter, agonist luminescence; normalized to butyrate control. activation, % at 6.8 µM. AID 687014, 2013. actives 1.8% (n = 370,000);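 active means activation above a cutoff set at the mean of all screened compounds plus 3 SD, cut at about 10% in these data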
DAX1 inh-2 – DAX1 (NR0B1) inhibitors, primary screen, cell-based, HEK293, Gal4-DAX1, luciferase luminescence; HEK293 Gal4-DAX1 luciferase reporter; inhibition, % at 6.75 µM; actives 0.99% (n = 340,000); AID 504766, 2011;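 active means inhibition above the mean over all tested compounds plus 3 SD, cut at about 4.2% in these data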;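 further: inhibition shows as a rise in luminescence from relieved DAX1 repression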
DAX1 conf – DAX1 (NR0B1) inhibitors relieving SF-1 repression, confirmation, cell-based, luminescence, HEK293T, full-length DAX-1, SF-1 activated StAR promoter; shares compounds with DAX1 inh-1; HEK293T StAR-promoter luciferase reporter, SF-1/DAX-1 repression; inhibition, % at 6.8 µM; actives 87% (n = 2,400); AID 652134, 2013;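 active means inhibition above the average of every tested compound plus 3 SD, cut at about 3.8% in these data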
Target sequence (P51843 whole entry, looked up): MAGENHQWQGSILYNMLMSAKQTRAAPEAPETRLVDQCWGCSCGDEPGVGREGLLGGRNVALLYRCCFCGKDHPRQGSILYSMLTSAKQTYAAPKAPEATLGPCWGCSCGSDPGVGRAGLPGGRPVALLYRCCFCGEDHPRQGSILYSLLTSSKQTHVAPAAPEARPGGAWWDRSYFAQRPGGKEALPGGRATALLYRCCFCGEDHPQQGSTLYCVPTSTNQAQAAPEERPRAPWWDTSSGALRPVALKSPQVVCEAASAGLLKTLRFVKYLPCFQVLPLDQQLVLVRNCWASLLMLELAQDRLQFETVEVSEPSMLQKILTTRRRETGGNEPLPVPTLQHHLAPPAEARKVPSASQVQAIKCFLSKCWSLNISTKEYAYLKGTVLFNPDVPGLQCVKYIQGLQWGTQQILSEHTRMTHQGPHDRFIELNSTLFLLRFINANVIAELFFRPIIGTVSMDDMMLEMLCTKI
SF1 mutant ctr – StAR reporter signal changes without DAX1, counter-screen for DAX1 inhibitor project, cell-based, luminescence, AF-2 mutant SF-1, transactivation; inhibition, % at 6.8 µM; actives 78% (n = 2,400); HEK293 StAR-luciferase, SF-1 AF2 mutant; shares compounds with DAX1 inh-1; AID 652136, 2013;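 active means inhibition above the mean of all tested compounds plus 3 SD, cut at about 3% in these data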
SMARCA2 act conf – SMARCA2 (BRM) function activators, confirmation, cell-based, luminescence, triplicate; shares compounds with SMARCA2 act; MG213 cells, MMTV-luciferase with dexamethasone, overnight; MG213 cells expressing E1A, Rb sequestered; DMSO wells 0%, reference activator 100%; activation, % at 9.1 µM; actives 30% (n = 3,500); AID 652260, 2013;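 active means activation above its plate's cutoff, the mean activation of tested wells plus 3 SD, cut at about 7.9% in these data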
VP16 Luc act – GAL4-VP16 luciferase reporter activation, counter-screen for SMARCA2 (BRM) activator project, cell-based, pG5luc, luminescence, high throughput; shares compounds with SMARCA2 act; HEK293 GAL4-VP16 pG5luc reporter; scaled: DMSO wells 0%, SAHA wells 100%; activation, % at 9.1 µM; actives 41% (n = 3,500); AID 686939, 2013;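 active means activation above the solvent-only control well mean plus 3 SD, averaged across control plates, cut at about 5.2% in these data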
LXR ag – LXR agonists, Gal4 luciferase reporter, confirmation, counter-screen for hcDAF-12 agonist project, cell-based, luminescence, HEK293, H. contortus campaign; shares compounds with hcDAF12 agonist; HEK293 Gal4-LXR tk-luc reporter, 24 h; normalized: DMSO 0%, positive control 100%; activation, % at 6.8 µM; 3,400 tested, under 10 active;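 active means mean percent activation of the reporter above a cutoff set as the average over tested compounds plus their standard deviation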
hcDAF12 ag – H. contortus DAF-12 receptor agonists, confirmation, cell-based, luminescence, HEK293, lit1-tk-luc, triplicate; shares compounds with hcDAF12 agonist; HEK293 hcDAF-12 lit1-tk-luc reporter; % of Δ7-dafachronic acid response; activation, % at 6.8 µM; actives 61% (n = 3,400); AID 743032, 2013;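 active means mean activation across triplicate tests above the threshold derived from the earlier primary screen, cut at about 5.5% in these data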
hgDAF12 conf – H. glycines DAF-12 receptor agonists, confirmation, cell-based, luminescence, HEK293, GAL4-LBD fusion. shares compounds with hgDAF-12 ag. HEK293 GAL4-hgDAF12 luciferase reporter, agonist mode; percent of butyrate response. activation, % at 6.8 µM. actives 80% (n = 3,300);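 active means mean activation over triplicate wells above the hit cutoff derived from the earlier primary screen, cut at about 11% in these data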
LXR ag 2 – LXR agonists, Gal4 luciferase reporter, confirmation, counter-screen for hgDAF-12 agonist project, cell-based, luminescence, HEK293, H. glycines campaign; shares compounds with hgDAF-12 ag; 24 h; activation, % at 6.8 µM; 3,300 tested, under 10 active;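 active means mean activation of the triplicate above a set limit carried over from the primary screen, none filed active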
Of the large screens only hits and unclear results are named; the others gave an inactive call (follow-up assays come after a bar, where shown); ! = not confirmed by another sample. Rows were chosen to be rich in hits. Some 4.8% of all compounds tested hit in one or more screens of this group.

O=C(O)c1ccc(N/N=C/c2cc3ccccc3nc2Cl)cc1	SMARCA2 act 13, hcDAF12 agonist 5.6, DAX1 inh-1 5.4, hgDAF-12 ag 17, DAX1 inh-2 4.3 | DAX1 conf 14 | SF1 mutant ctr 5.7 | SMARCA2 act conf inactive | VP16 Luc act 12 | hgDAF12 conf 12 | LXR ag 2 inactive
Cc1ccc(-c2cc(-c3ccccc3)c(C#N)c(N)n2)o1	none
Cc1ccc(Nc2nc(CSc3nnnn3-c3ccccc3)cs2)cc1	none
Cc1cccc(-c2noc(C3CCCCC3)n2)c1	none
Cc1cccnc1NC(=S)NC(=O)c1cccs1	ssDAF-12 act 2.2, hcDAF12 agonist 14.2, DAX1 inh-1 7.2, hgDAF-12 ag 17.7 | DAX1 conf 13.8 | SF1 mutant ctr 10.5 | LXR ag inactive | hcDAF12 ag 14.6 | hgDAF12 conf 16.7 | LXR ag 2 inactive
O=C(COC(=O)c1cc(S(=O)(=O)N2CCOCC2)ccc1F)Nc1ccc2c(c1)OCO2	none
C/C(=N\Nc1nccnc1Cl)c1ccc(F)cc1	ssDAF-12 act 1.5, SMARCA2 act 8.9, DAX1 inh-1 9.6, hgDAF-12 ag 20 | DAX1 conf 6.5 | SF1 mutant ctr 4.2 | SMARCA2 act conf 10 | VP16 Luc act 12 | hgDAF12 conf 11 | LXR ag 2 inactive
CNC(=O)CSCCn1c(SCC(=O)NC)nc2ccccc2c1=O	none
C/C(=N/NC(=O)c1ccc2c(c1)OCO2)c1ccc(NC(=O)c2ccc(F)cc2)cc1	SMARCA2 act 8.3, hcDAF12 agonist 5.7, DAX1 inh-1 5.8, hgDAF-12 ag 13.7 | DAX1 conf 6.3 | SF1 mutant ctr inactive | SMARCA2 act conf inactive | VP16 Luc act 7.2 | hgDAF12 conf inactive | LXR ag 2 inactive
CC(=O)c1ccc(Nc2nc(-c3cccnc3)cs2)cc1	none
COc1cc(SC)ccc1C(=O)Nc1ccc2c(c1)OCO2	ssDAF-12 act 1.4, hcDAF12 agonist 8.9, DAX1 inh-1 7.8, hgDAF-12 ag 19.9, DAX1 inh-2 9.4 | DAX1 conf 9.7 | SF1 mutant ctr 6.2 | LXR ag inactive | hcDAF12 ag 6.3 | hgDAF12 conf 16.1 | LXR ag 2 inactive
Cc1ccccc1Nc1nc(N)c2ccccc2n1	hcDAF12 agonist 7.1, DAX1 inh-1 5.3, hgDAF-12 ag 19 | DAX1 conf 12 | SF1 mutant ctr 5.6 | LXR ag inactive | hcDAF12 ag inactive | hgDAF12 conf 17 | LXR ag 2 inactive
Cc1ccc(Nc2ncnc3nc[nH]c23)cc1Cl	DAX1 inh-1 6.4, hgDAF-12 ag 13.7 | DAX1 conf 8.1 | SF1 mutant ctr 5.5 | hgDAF12 conf 14.0 | LXR ag 2 inactive
Nc1ccc(C(=O)Nc2nc3ccccc3s2)cc1	ssDAF-12 act 1.2, hcDAF12 agonist 6.6, DAX1 inh-1 5.3, hgDAF-12 ag 21 | DAX1 conf 5.6 | SF1 mutant ctr 3.0 | LXR ag inactive | hcDAF12 ag 8.7 | hgDAF12 conf 21 | LXR ag 2 inactive
CCOc1ccc(/C=C\C(C)=N\O)cc1	DAX1 inh-1 4.9, hgDAF-12 ag 14 | DAX1 conf 8.2 | SF1 mutant ctr 6.9 | hgDAF12 conf 13 | LXR ag 2 inactive
COc1ccc(C(=O)Nc2cnccn2)cc1[N+](=O)[O-]	none
Cc1cccc(Nc2ncnc3c2cnn3C)c1	none
Cc1cc(N2CCOCC2)ccc1/C=C1\NC(=O)N(CC(=O)Nc2ccccc2C)C1=O	none
